Only some compounds are listed: those with a hit (about 3% of all), similar ones and a draw of the others.
TRAIL sens C8: sensitizes caspase-8 expressing cells to TRAIL; 360,000 tested, 1% active; inhibition (viability loss, TRAIL sensitization), % at 10 µM; NB7+C8 cells + TRAIL, ATPlite viability luminescence;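 active means compounds causing at least 50% loss of cell viability in the single-dose screen, relative to plate controls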
SENP8 block-1: blocks human SENP8 cleavage of Nedd8 substrate | recombinant SENP8, Nedd8 substrate fluorescence | inhibition, % at 20 µM | AID 602440 | Q96LD8 | 360,000 tested, 0.64% active; in the data active means inhibition mostly above about 40%, no sharp cut-off; inactive means mostly below about 27%
Target sequence (Q96LD8 whole entry, looked up): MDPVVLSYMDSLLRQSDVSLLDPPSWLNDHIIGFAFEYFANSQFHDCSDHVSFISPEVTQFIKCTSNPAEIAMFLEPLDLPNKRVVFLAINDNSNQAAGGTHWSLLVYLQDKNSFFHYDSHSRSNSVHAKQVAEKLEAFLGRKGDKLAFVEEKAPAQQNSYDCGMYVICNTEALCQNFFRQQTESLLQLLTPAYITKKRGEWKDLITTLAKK
PPC-1+TRAIL kill: PPC-1 cancer cell killing with TRAIL present | PPC-1 cells + TRAIL, ATPLite viability luminescence | cell killing (% activity), % at 4 µM or 5 µM | 220,000 tested, 0.41% active | AID 1443;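 active means cell killing above 50% in the first pass at 4 µM, then a duplicate retest at 5 µM averaging 50% or more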;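 further: plate controls were cells with TRAIL plus DMSO for no effect and medium-only wells lacking cells for full effect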
SENP8 block-2: SENP8 protease inhibition; purified SENP8, Z-RLRGG-aminoluciferin cleavage, luminescence; inhibition, % at 10 µM; 330,000 tested, 1.2% active; in the data active means inhibition above about 50%
SENP7 block: SENP7 protease inhibition; Q9BQF6; recombinant SENP7, Z-RLRGG-aminoluciferin luminescence, 40 min; inhibition, % at 5 µM; 330,000 tested, 1.5% active; AID 434973;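 active means inhibition above about 50% at the single test dose, limit read from the data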;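 further: plate controls were DMSO with enzyme for no effect and no enzyme buffer wells for full effect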
SENP6 inh: inhibitors of human SENP6 protease | Recombinant SENP6 catalytic domain, aminoluciferin luminescence | inhibition, % at 10 µM | 330,000 tested, 1.8% active | AID 2599;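 active means inhibition above about 50% at the single tested dose, limit read from the data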;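 further: plate controls were DMSO wells with enzyme for no effect and DMSO wells lacking enzyme for full effect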
Target sequence (Q9GZR1 628-1112 limits assumed): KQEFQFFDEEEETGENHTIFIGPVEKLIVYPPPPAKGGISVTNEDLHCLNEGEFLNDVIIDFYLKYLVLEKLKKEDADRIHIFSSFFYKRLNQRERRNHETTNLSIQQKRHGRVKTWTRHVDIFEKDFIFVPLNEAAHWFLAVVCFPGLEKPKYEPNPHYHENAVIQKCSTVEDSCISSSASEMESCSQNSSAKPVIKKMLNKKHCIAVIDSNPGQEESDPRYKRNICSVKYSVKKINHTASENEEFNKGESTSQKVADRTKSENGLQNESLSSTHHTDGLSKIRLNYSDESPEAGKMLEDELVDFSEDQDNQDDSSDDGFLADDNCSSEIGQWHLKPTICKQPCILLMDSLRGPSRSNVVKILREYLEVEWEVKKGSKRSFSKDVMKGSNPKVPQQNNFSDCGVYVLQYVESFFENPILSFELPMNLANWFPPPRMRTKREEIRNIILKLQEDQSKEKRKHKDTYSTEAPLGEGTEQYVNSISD
SENP8 conf: human SENP8 inhibition, confirmed. shares compounds with SENP7 block. Recombinant SENP8, Z-RLRGG-aminoluciferin luminescence, 60 min. inhibition, % at 12.5 µM. 6,200 tested, 40% active;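 active means mean inhibition across replicates above about 50%, limit read from the data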
SENP6 confirm: confirmation of human SENP6 protease inhibitors. shares compounds with SENP7 block. recombinant SENP6, Z-RLRGG-aminoluciferin luminescence. inhibition, % at 12.5 µM. 6,200 tested, 58% active
SENP7 confirm: confirmation of human SENP7 protease inhibitors. AID 488917. inhibition, % at 12.5 µM. shares compounds with SENP7 block. 6,200 tested, 69% active. recombinant SENP7, Z-RLRGG-aminoluciferin luminescence, 40 min
Casp3 select: inhibits human caspase-3 in SENP selectivity test | purified caspase-3, Z-DEVD-aminoluciferin luminescence, 60 min | inhibition, % at 12.5 µM | 6,200 tested, 60% active | shares compounds with SENP7 block;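 active means mean inhibition above about 50%, limit read from the data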;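 further: plate controls were enzyme with DMSO for no effect and wells without caspase-3 for full effect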
SENP luc ctr: counter-screen for SENP inhibitors: luminescence interference. AID 488919. inhibition, % at 12.5 µM. shares compounds with SENP7 block. 6,200 tested, 39% active. Pre-incubated SENP8/Z-RLRGG-aminoluciferin, luciferase luminescence interference;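 active means mean inhibition above about 50% when retested at one dose, limit read from the data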;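 further: plate controls were DMSO wells with completed reaction for no effect and substrate without enzyme for full effect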
* marks the source's active call; other numbers are inactive results; . = no result given.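 How the source made its calls, unless noted: active means mean inhibition above about 50% in the one-dose retest (limit read from the data); inactive means the rest.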

SMILES | TRAIL sens C8 | SENP8 block-1 | PPC-1+TRAIL kill | SENP8 block-2 | SENP7 block | SENP6 inh | SENP8 conf | SENP6 confirm | SENP7 confirm | Casp3 select | SENP luc ctr
OCCCCNc1cccc2ccccc12 | 3 | -309 | 10 | 45 | -6 | 63* | 2 | 20 | 3 | -1 | -4
Nc1cccc2c(O)cccc12 | -6 | -391 | . | 30 | 23 | 68* | 8 | 24 | 10 | 9 | 1
COc1ccc2oc3c(ccc[n+]3C)c(=O)c2c1 | 7 | 9 | . | . | . | . | . | . | . | . | .
COc1cc(O)c2c(c1)OC(C)(C)CC2=O | 4 | 26 | 18 | 2 | -6 | -5 | . | . | . | . | .
Cc1ccc(C(=O)Nc2cccc(C(=O)N3CCOCC3)c2)cc1 | 3 | 9 | -17 | -1 | 1 | -2 | . | . | . | . | .
O=c1c2sc(-c3ccccc3)cc2nc2n1CCC2 | 54* | 10 | 12 | 81* | 91* | 93* | 89* | 89* | 99* | 95* | 90*
COc1ccc(-c2cc(-c3cc(C)ccc3O)[nH]n2)cc1 | 44 | -1 | 4 | 56* | 61* | 72* | 75* | 74* | 88* | 19 | 39
Cc1c(OCc2ccc(C(=O)O)o2)ccc2c3c(c(=O)oc12)CCC3 | 0 | -153 | -14 | 74* | 8 | 82* | 10 | 84* | 84* | 17 | 57*
COC(=O)CCC(=O)OC1(C)C(=O)C2=CN(CCCCO)C(c3ccc(OC)cc3)=CC2=C(Br)C1=O (stereo not given) | . | . | . | 8 | 13 | 47 | . | . | . | . | .
O=C(Nc1ncccc1O)c1ccc(OCC2CCCO2)cc1 (stereo not given) | 18 | -2 | . | 21 | 51* | 45 | 44 | 42 | 77* | 82* | 49
CCOc1cccc(-c2nc3cc(C)ccc3o2)c1 | 14 | 14 | -2 | 40 | 46 | 79* | 24 | 49 | 83* | 45 | 36
O=S(=O)(Nc1nc2ccccc2[nH]1)c1ccc(Cl)cc1 | 6 | 3 | 20 | 2 | 1 | 5 | . | . | . | . | .
CCc1cc(C(=O)NNC(=S)Nc2ccccc2C)cs1 | 24 | 13 | 28 | 36 | 28 | 60* | 33 | 30 | 19 | 14 | 38
O=C(N/N=C/c1ccccc1Cl)c1cccc(F)c1 | 6 | 15 | 22 | 53* | 72* | 69* | 4 | 70* | 92* | 76* | 68*
COC(=O)c1ccc(N=Nc2ccccc2)cc1 | 7 | 12 | 11 | 47 | 59* | 15 | 10 | 57* | 86* | 49 | 35
COc1ccc(N2CCN(c3n[nH]c(N)n3)CC2)cc1 | -10 | 13 | 0 | 3 | -4 | 15 | . | . | . | . | .
Cc1nc2ccc(-c3nc4cc(N)ccc4o3)cc2[nH]1 | 60* | -276 | 43 | 54* | 77* | 46 | 2 | 78* | 96* | 90* | 58*
Cc1ccc2ccc(C3C(=O)c4ccccc4C3=O)nc2c1 | 32 | 28 | . | 52* | -5 | 53* | 37 | 38 | 34 | 58* | 4
CN1CCc2cc3c(c4c2[C@H]1[C@H](O)c1ccccc1-4)OCO3 | 25 | -15 | 11 | 16 | 43 | 59* | 33 | 78* | 64* | 70* | 9
O=c1c2ccccc2cnn1Cc1ccc(Cl)c(Cl)c1 | 17 | 7 | . | -7 | 0 | -22 | . | . | . | . | .
CSc1cccc(NC(=S)N(CCCN2CCCC2)Cc2cccn2Cc2ccc(Cl)cc2)c1 | 16 | 39 | 13 | -7 | 5 | -13 | . | . | . | . | .
O=C(COc1ccc2c(c1)oc(=O)c1ccccc12)NCC1CCC(C(=O)O)CC1 (stereo not given) | -13 | -214 | . | -2 | -8 | 13 | . | . | . | . | .
CCOC(=O)Cc1csc(NC(=O)c2cc3ccccc3o2)n1 | 38 | -23 | 14 | 18 | 29 | 10 | . | . | . | . | .
O=C(CNc1cccc2ccccc12)N/N=C/c1cccc(Oc2ccccc2)c1 | -8 | -261 | 8 | 51* | 25 | 67* | 7 | -3 | -6 | -4 | -4
CCCn1c(SCC(=O)c2cc(C)n(-c3cc(C)on3)c2C)n[nH]c1=O | 6 | -5 | . | 3 | -3 | -8 | . | . | . | . | .
SMILES | TRAIL sens C8 | SENP8 block-1 | PPC-1+TRAIL kill | SENP8 block-2 | SENP7 block | SENP6 inh | SENP8 conf | SENP6 confirm | SENP7 confirm | Casp3 select | SENP luc ctr
COc1cc(C(=O)N=c2sc3c(C)ccc(OC)c3n2C)cc(OC)c1OC | 17 | -397 | 1 | 8 | 77* | 24 | 7 | 6 | 23 | 0 | -11
Cc1nc(NC(=O)c2cccs2)ccc1Br | 9 | -11 | 0 | 70* | 81* | -14 | 82* | 82* | 95* | 80* | 70*
O=C(NCc1ccccc1)C(c1ccc(-c2ccccc2)cc1)N1CCN(CCN2CCOCC2)CC1 (stereo not given) | 9 | 22 | . | . | . | . | . | . | . | . | .
O=S1(=O)C=C[C@@H](COCc2ccccc2)N1Cc1ccc(Br)cc1 | -12 | 21 | . | . | . | . | . | . | . | . | .
CCOC(=O)c1c(NC(=O)CN2CCN(c3ccc(Cl)cc3)CC2)sc(C)c1C | -11 | -18 | 19 | -9 | 55* | -15 | -1 | 5 | 8 | 4 | 2
CCOc1ccc2nc(NC(=O)c3ccc(C)o3)sc2c1 | 58* | -428 | . | 94* | 98* | 96* | 3 | 95* | 102* | 91* | 10
Cc1ccc(C)c(OCc2ccc(C(=O)Nc3ccc([N+](=O)[O-])cn3)o2)c1 | 20 | 11 | . | -6 | 4 | -8 | . | . | . | . | .
O=C(Nc1cccc(OC(F)(F)F)c1)c1ccc(-c2cccnc2)c2ccoc12 | 18 | 3 | . | . | . | . | . | . | . | . | .
CCOC(=O)CN1C(=O)S/C(=C\c2ccc(-c3cccc(C(=O)O)c3C)o2)C1=O | -6 | -181 | . | 48 | 35 | 55* | 49 | 48 | 52* | 13 | 12
O=C(Nc1cccc(Cl)c1)Nc1ccccc1C(=O)NCc1ccco1 | 1 | -404 | -14 | 68* | 76* | 73* | 14 | 47 | 96* | 43 | 46
CCOC(=O)N/N=C\c1ccc(OC(=O)c2ccc3c(c2)OCO3)cc1 | -6 | 9 | -14 | 58* | 72* | 66* | -14 | -13 | 13 | 3 | 22

From PubChem
